CYP2C19 act: cytochrome P450 2C19 (human) activation. 96,000 tested, under 10 active. P33261. activation factor at 5 µM. recombinant CYP2C19, luciferin-H EGE luminescence; hits give high values; 0 = fully inhibited enzyme, 1 = untreated enzyme;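 active = activation factor of at least 2 at 5 µM in the primary screen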
Target sequence (P33261 whole entry, looked up): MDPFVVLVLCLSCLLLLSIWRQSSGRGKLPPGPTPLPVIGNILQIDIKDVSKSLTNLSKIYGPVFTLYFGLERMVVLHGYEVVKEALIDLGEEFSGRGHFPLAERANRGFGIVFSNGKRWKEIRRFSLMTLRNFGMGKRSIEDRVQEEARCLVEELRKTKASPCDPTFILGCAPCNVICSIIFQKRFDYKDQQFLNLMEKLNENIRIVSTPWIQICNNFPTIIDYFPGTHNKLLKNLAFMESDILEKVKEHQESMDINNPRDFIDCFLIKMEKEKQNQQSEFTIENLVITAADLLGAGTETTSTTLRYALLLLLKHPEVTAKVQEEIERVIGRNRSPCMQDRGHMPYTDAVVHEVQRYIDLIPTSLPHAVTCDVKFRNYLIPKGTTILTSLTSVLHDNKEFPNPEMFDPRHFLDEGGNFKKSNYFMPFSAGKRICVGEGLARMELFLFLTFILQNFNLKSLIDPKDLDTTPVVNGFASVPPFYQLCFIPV
CYP2C9 inh: inhibitors of human CYP2C9; P11712; CYP2C9 Supersomes, luciferin-H conversion, luminescence; inhibition, % at 5 µM; actives 20% (n = 96,000); AID 777;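 active = blocking of liver enzyme CYP2C9 beyond about 50% at 5 µM, limit read from the data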
CYP2C9 act: increases human cytochrome P450 2C9 activity | recombinant CYP2C9, luciferin-H conversion, luminescence; hits give high values; factor 1 = untreated enzyme, 0 = blocked | P11712 | actives 1.4% (n = 96,000) | AID 1024 | activation factor at 5 µM;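 active = activation factor of 2 or more for CYP2C9 at a 5 µM dose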
Cav32 inh: blocks human Cav3.2 T-type calcium channel; AID 449739; B-score at 10 µM; Cav3.2-expressing cells, Fluo-4 calcium fluorescence FDSS; hits give low values; actives 4% (n = 100,000); O95180;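 active = single-dose well whose peak fluorescence ratio is a statistical outlier from its plate by either plate-standardised score or position-corrected B-score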
CYP2C19 inh: blocks human cytochrome P450 2C19; actives 21% (n = 96,000); inhibition, % at 5 µM; P33261; AID 778; CYP2C19 Supersomes, luciferin-H EGE luminescence, 30 min;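 active = CYP2C19 inhibition above a set limit at 5 µM in the primary screen, cut at about 50% in these data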
Each line names hits and unclear results; the compound was inactive in the other large screens. The list is not random: actives were taken first. Their share in the collection is about 27%.

Cc1ccc(/C=N/N2CCN(Cc3cccc4ccccc34)CC2)o1	none
COc1cc(C=O)ccc1OCCSc1ccc(C)cc1	CYP2C9 inh 68, CYP2C19 inh 85
Cc1ccc(/C=C2\SC(=S)N(c3c(C)n(C)n(-c4ccccc4)c3=O)C2=O)cc1	Cav32 inh -5
Cc1cccc(OCC(=O)NC(C)C(=O)N/N=C/c2c(OCc3ccccc3)ccc3ccccc23)c1 (configuration not stated)	CYP2C9 inh 89, Cav32 inh -6.8
O=C(NCc1ccccn1)c1cn(Cc2ccccc2)nn1	none
CCOC(=O)C(=CNc1cc(C)nn1-c1ccccc1)C(=O)OCC	CYP2C9 inh 63
CCOC(=O)Cc1ccc(NS(=O)(=O)c2ccc(SC)cc2)cc1	CYP2C9 inh 71, Cav32 inh -6.2
CCCN1C(=O)SC(CC(=O)Nc2ccc(C)cc2)C1=O (configuration not stated)	none (no result: CYP2C19 act, CYP2C9 inh, CYP2C9 act, CYP2C19 inh)
COc1ccc(S(=O)(=O)N2CCCC(C(=O)NCCC3=CCCCC3)C2)cc1 (configuration not stated)	none
CC1CCc2nc(NC(=O)C3COc4ccccc4O3)sc2C1 (configuration not stated)	none
Cc1ccc(C(=O)COC(=O)CNS(=O)(=O)c2ccccc2)cc1[N+](=O)[O-]	none (no result: Cav32 inh)
COC(=O)\C(C(C)=O)=C(/C=C/C=C/C=C/N(C)C)N(C)C	Cav32 inh -7
COc1cc(C(=O)NC2CC3CCCC(C2)N3CC(=O)Nc2ccccc2)cc(OC)c1OC (configuration not stated)	CYP2C9 inh 97, Cav32 inh 4.4, CYP2C19 inh 81
COc1ccccc1OCC(=O)Nc1ccc(S(=O)(=O)Nc2nc(C)cc(C)n2)cc1	CYP2C9 inh 70.1
O=C(CN1C(=O)C2(OCCCO2)c2ccccc21)NCCc1ccccc1	CYP2C19 inh 86
Cc1ccc(C(C(=O)NC2CCCC2)N2CCc3ccccc32)cc1 (configuration not stated)	none
O=C(CC1Sc2ncnn2C1=O)Nc1ccccc1 (configuration not stated)	none
O=c1/c(=C/c2ccccn2)sc2nc3ccccc3n12	CYP2C9 inh 54, CYP2C19 inh 71 (no result: Cav32 inh)
COc1cc(OC)c(OC)cc1/C=N/NC(=S)NCC1CCCO1 (configuration not stated)	CYP2C9 inh 65
C=CCn1c(C)cc(C(=O)CSc2nc3ccccc3[nH]2)c1C	CYP2C9 inh 68, CYP2C19 inh 62
CN(c1ccc([N+](=O)[O-])cc1C(=O)Nc1ccccc1)C1CCCCC1	none
CCOC(=O)NC(Nc1cc(C)ccn1)(C(F)(F)F)C(F)(F)F	CYP2C19 inh 54
Cc1ccc(C)c(N(CC(=O)NC2CCCC2)C(=O)CCCC(=O)Nc2ccccn2)c1	CYP2C9 inh 83, CYP2C19 inh 80
Cc1cc(C)nc(SCc2nnc(SCC(=O)Nc3c(C)cccc3C)o2)n1	none (no result: CYP2C19 act, CYP2C9 inh, CYP2C9 act, CYP2C19 inh)
CCOc1cc(C)nc(N2CCCC(C(=O)NCc3ccccc3F)C2)n1 (configuration not stated)	CYP2C19 inh 58
CCN(CC)S(=O)(=O)c1ccc2oc(C(=O)NCCCN3CCOCC3)c(C)c2c1	none
CCCCc1nc2ccccc2c(=O)n1NC(=O)c1c(O)c2c(n(CC(C)C)c1=O)CCCC2	CYP2C9 inh 60, Cav32 inh -9.9
Cc1cc(=O)n2[nH]c(-c3ccc(F)cc3)cc2n1	none
O=C(Cc1ccccc1)Nc1nc(-c2cccs2)cs1	none
c1ccc(Oc2cccc(OCCn3cncn3)c2)cc1	CYP2C9 inh 68.1, CYP2C19 inh 94.8
Cc1ccc(/C(O)=C2\C(=O)C(=O)N(c3cc(C)on3)C2c2cccc(Br)c2)cc1 (configuration not stated)	Cav32 inh -3.7
CCOc1ccc(NS(=O)(=O)c2ccc(SC)cc2)cc1	Cav32 inh -5.9 (no result: CYP2C19 act, CYP2C9 inh, CYP2C9 act, CYP2C19 inh)
CC1(C)NC(C)(C)C(O)(C(N)=O)C1=O (configuration not stated)	none
CCc1ccccc1NC(=O)C(Cc1cccc(OC)c1OC)c1nn[nH]n1 (configuration not stated)	CYP2C9 inh 50
CCn1c(SCC(=O)Nc2ccc3c(c2)oc2ccccc23)nnc1-c1ccc(N)cc1	CYP2C9 inh 78
O=[N+]([O-])c1ccc([C@H](O)[C@H](CO)N=Cc2ccccc2O)cc1	none
Cc1cc(C)cc(SCc2noc(C(=O)NCCCN3CCOCC3)c2C(=O)NCCCN2CCOCC2)c1	none (no result: CYP2C19 act, CYP2C9 inh, CYP2C9 act, CYP2C19 inh)
CS(=O)(=O)c1ccc(CNC(=O)C2(C(F)(F)F)C/C(=C/CCO)CCCO2)cc1 (configuration not stated)	none (no result: CYP2C19 act, CYP2C9 inh, CYP2C9 act, CYP2C19 inh)
COc1ccccc1NS(=O)(=O)c1ccc(Br)s1	CYP2C19 inh 91.5
CCCCn1c(SCc2c(C)noc2C)nc2cc(S(N)(=O)=O)ccc21	none (no result: Cav32 inh)
Cc1nc(CCNC(=O)Cc2ccc(F)cc2)cs1	none
CSc1nnc(-c2ccc(S(=O)(=O)N3CCCC3)cc2)n1C	none

Screening results as filed in PubChem BioAssay.
